Screening results deposited in PubChem by National Center for Advancing Translational Sciences (NCATS).
Shown are actives, neighbours in structure and some others; about 14% of the full set was active somewhere.
Sm TGR inh: blocks Schistosoma mansoni thioredoxin glutathione reductase; 360,000 compounds, 3% hits; purified TGR, DTNB reduction, TNB absorbance 405 nm; Potency, µM (series often up to 114 µM), inactives show at the highest dose activity change, negative = inhibition, hits mostly inhibitors; Q962Y6; AID 485364; also: potency is read from the fitted curve at half-maximal effect; nearly all actives have a fitted effect of over 60% in size
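TGR 20 nM + NADPH 100 uM (dispensed conc.), cpd preinc 15 min RT; start with NADPH (500 uM addition) then DTNB (15 mM addition). Kinetic TNB absorbance, 405 nm filter. Four-parameter Hill fit across titration.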
HCMV antiviral: inhibitors of human cytomegalovirus. 410,000 compounds, 4.5% hits. AID 1259415. HFF cells, HCMV-luciferase reporter, 72 h; stronger effect = lower value. activity change, negative = inhibition, % at 57.5 µM; in the data active = activity change below about -60%; inconclusive = no clear call, values can overlap the other calls; inactive = above about -39%
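Inhibition of viral replication was scored as loss of reporter luminescence in HFFs infected with HCMV-luciferase (MOI 1 PFU/cell) for 72 h; compounds tested at 2 doses, normalized to buffer and Salinomycin controls.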
Pf growth 96h: inhibits malaria parasite growth, 96 h; P. falciparum luciferase reporter growth, 96 h; Potency, µM (titrated, usually from 28.7 µM), without a hit: at the top dose activity change, negative = inhibition, hits mostly inhibitors; 320,000 compounds, 6.9% hits; also: potency is read from the fitted curve at half-maximal effect
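Plates of compound plus infected erythrocytes (2% hematocrit, 0.05% parasitemia final) incubate 96 hours, 37 C, 5% CO2. Detection reagent added; reduced luminescence from the parasites' luciferase reporter flags inhibition.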
Giardia FBPA inh: inhibitors of Giardia lamblia fructose-1,6-bisphosphate aldolase; A8B2U2; 290,000 compounds, 0.71% hits; purified Giardia FBPA; Potency, µM (series often up to 59.6 µM), inactives show at the highest dose activity, negative = inhibition, actives largely listed as inhibitors; AID 2451; also: potency is read from the fitted curve at half-maximal effect; nearly all actives have a fitted effect of over 55% in size
Target sequence (A8B2U2 whole entry, looked up): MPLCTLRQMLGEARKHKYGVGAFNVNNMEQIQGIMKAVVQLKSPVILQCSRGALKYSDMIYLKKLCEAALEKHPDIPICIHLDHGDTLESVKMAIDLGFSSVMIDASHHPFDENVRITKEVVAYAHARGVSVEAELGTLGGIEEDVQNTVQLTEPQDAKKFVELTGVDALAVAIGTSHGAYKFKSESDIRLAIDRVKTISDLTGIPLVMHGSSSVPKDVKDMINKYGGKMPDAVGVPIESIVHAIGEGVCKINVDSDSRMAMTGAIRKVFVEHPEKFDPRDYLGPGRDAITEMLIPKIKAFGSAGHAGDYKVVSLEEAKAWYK
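40 nM FBPA preincubated 10 min at RT with compound (up to 57.5 uM final), then substrate plus GAPDH/TPI/NAD/arsenate coupling and diaphorase/resazurin added. Fluorescence read after 20 min at RT, 525/598 nm.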
Pf growth 48h: P. falciparum growth inhibition at 48 hours (one generation) | P. falciparum luciferase growth in erythrocytes, 48 h | Potency, µM (titrated, usually from 28.7 µM), for inactives: top-dose activity change, negative = inhibition, usual class: inhibitors | 310,000 compounds, 5.9% hits | AID 504832; also: potency is read from the fitted curve at half-maximal effect
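Growth was read as firefly luciferase luminescence after a 48 h, 37 C, 5% CO2 exposure of compounds to reporter-bearing P. falciparum cultures (0.1% parasitemia, 2% hematocrit final) in Albumax-supplemented RPMI 1640.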
An asterisk follows results filed as active; i = inactive; ? = inconclusive; · = no result shown; [ ] = dose if it differs, or a comment. Unless noted, calls follow the shape of the dose curve; as a rule, active = well fitted curve in the direction sought with a large enough effect; inconclusive = small, poorly fitted or top-dose-only effect, or another doubt; inactive = no such curve, though single readings can be large; an effect the other way counts as inactive or inconclusive. % is scaled to controls: 0 for no effect and ±100 for the full control effect.

SMILES | Sm TGR inh | HCMV antiviral | Pf growth 96h | Giardia FBPA inh | Pf growth 48h
CN(C)c1ncc2nc(-c3ccccc3)c(=O)n(C)c2n1 | · | · | · | 0% | ·
Cc1c(C(=O)NCc2ccc3c(c2)OCO3)oc2ccc(S(=O)(=O)N3CCCC3)cc12 | 1% | -6 | ? | -7% | 12µM*
O=C(N[C@H]1CC[C@H](CCNC(=O)C2CC2)O[C@@H]1CO)c1ccccn1 | · | 80 | · | · | ·
c1ccc(-c2nnc(-c3ccccc3)o2)cc1 | 1% | 170 | 144% | 2% | 234%
COc1ccc(S(=O)(=O)N2CCCCC2c2cc(C(=O)N3CCOCC3)no2)cc1 (centres undefined) | · | 0 | · | · | ·
COc1ccc(C(=O)CCC(=O)NCCc2c[nH]c3ccccc23)cc1 | -9% | -104* | ? | 0% | -11%
CC1(C(=O)NCc2ccc(C(F)(F)F)cc2)CCN1Cc1ccccc1OC(F)F (centres undefined) | · | 11 | · | · | ·
Cc1cc(/C=N/Nc2ccc([N+](=O)[O-])cn2)c(C)n1-c1ccc(C(=O)O)cc1 | 35µM* | -4 | ? | ? | 46%
CC(C)(C)c1ccc(C(=O)NC(=S)N2CCOCC2)cc1 | -3% | 63 | 2.6µM* | · | -80%
CCOC(=O)c1c(-c2ccc(F)cc2)csc1NC(=O)CN1C(=O)NC2(CCCCC2C)C1=O (centres undefined) | 1% | -13 | 9.3µM* | -2% | 10µM*
CC[C@H](C)/C=C(C)/C=C/C(=O)Cc1cc(O)c(C)c(O)c1C=O | 28µM* | 4 | ? | -21% | ?
Cc1ccc(NC(=O)CSc2nc(-c3ccco3)cc(C(F)(F)F)n2)cc1 | -4% | ? | · | · | ·
COCCCn1c(=NC(C)=O)c(C#N)cc2c(=O)n3cccc(C)c3nc21 | -6% | 8 | ? | 2% | 3%
COc1ccc(CCNCC(O)COc2ccc(OC)cc2C(C)(C)C)cc1 (centres undefined) | -9% | -16 | 2.3µM* | ? | 2.3µM*
CCc1cccc(NC(=O)CCn2c(=O)c3cccn3c3cccnc32)c1 | 1% | ? | · | · | ·
COc1ccc(-[n+]2c(-c3ccccc3)cc(-c3ccc(C)cc3)cc2-c2ccccc2)cc1 | 0% | -94* | 145% | 12% | 0.93µM*
COC(=O)c1cc2n(n1)CCN(Cc1ccc(F)cc1)C2=O | -16% | -106* | 21% | 5% | 19%
CC[C@]12C(=O)N(C)C[C@H]([C@@H]3C(=O)N(C)C(=O)[C@@H]31)N2C(=O)c1ccc(Br)cc1 | · | -20 | · | · | ·
COc1ccc(S(=O)(=O)N2CCN=C2SCc2cccnc2)cc1 | 8% | ? | 28% | -7% | 7%
C=CCC(Nc1ccc(OC)cc1)C(=O)OCC (centres undefined) | · | · | · | 1% | ·
CC(=O)N1CCN(c2nc3c(F)cc(F)cc3s2)CC1 | 0% | 104 | · | · | ·
Cc1sc2ncnc(N3CCN(CCOc4ccc(Cl)cc4)CC3)c2c1C | -5% | -93* | 13% | 5% | ·
COc1cc2c(cc1NC(=O)c1cccc([N+](=O)[O-])c1C)oc1ccccc12 | 3% | -8 | -31% | 2% | ?
Cc1ccc(NC(=O)c2c(C)oc3ccc(O)c(CN4CCCCCC4)c23)cc1 | -17% | -85* | · | · | ·
CC(C)(C)C1CCc2c(sc(NC(=O)c3ccco3)c2C(=O)Nc2ccccc2Cl)C1 (centres undefined) | -3% | 12 | · | · | ·
SMILES | Sm TGR inh | HCMV antiviral | Pf growth 96h | Giardia FBPA inh | Pf growth 48h
CCN(CC)CCn1c(SCC(=O)Nc2ccc(F)cc2)nc2c(sc3ccccc32)c1=O | -19% | · | ? | -6% | 9.3µM*
CCOCCCNC(=O)CCc1nnc2n(CCC(C)C)c(=O)c3ccccc3n12 | -1% | -12 | ? | 2% | ?
COc1ccc2[nH]c3c(c2c1)CCN=C3C | -19% | -92* | ? | -10%[21.7 µM] | 9.3µM*
CCCOc1ncnc2c1[nH]c1ccccc12 | 2% | -85* | 65% | -6% | 68%
CCC(CO)NC(=O)C1C=C2c3cccc4[nH]cc(c34)CC2N(C)C1 (centres undefined) | -20% | -9 | 32% | -30% | 35%
COc1cc(CN2CCC(CO)(Cc3cccc(C(F)(F)F)c3)CC2)ccc1F | 4% | 33 | 4.1µM* | 3% | 6.6µM*
CCn1c(=O)c2sccc2n2c(CCCC(=O)NCc3cccnc3)nnc12 | -10% | 7 | 13µM* | -9% | 25%
N#Cc1ccc(NC(=O)N[C@H]2CC[C@@]34CCCN3C(=O)CCC[C@H]4C2Cc2ccccc2)cc1 (some centres undefined) | · | 1 | · | · | ·
COc1ccc(C#Cc2ccc3c(c2)O[C@@H](CN(C)C(=O)Nc2cccc(OC)c2)[C@H](C)CN([C@@H](C)CO)S3(=O)=O)cc1 | · | -35 | · | · | ·
CCCc1cc(C(=O)Nc2ccc(CC)cc2)no1 | -2% | -8 | ? | -3% | 186%
COCCNC(=O)c1cc(-c2ccc(-c3ccccc3)cc2)nc2ccccc12 | 0% | -77* | -5% | · | 21%
O=C(CSc1ccccc1)N1CCCC(N2CCN(c3ccc(F)cc3)CC2)C1 (centres undefined) | 1% | -70* | 11% | · | ?
CCc1nnc(NC(=O)C2CC(=O)N(CCc3ccccc3)C2)s1 (centres undefined) | -13% | 114 | ? | -12% | -11%
Cc1cccn2c(=O)c3cc(C(=O)NC4CCCCC4)c(=N)n(Cc4ccccc4)c3nc12 | 2.8µM* | -61* | ? | · | -5%
Cc1cc(N2CCN(S(=O)(=O)c3ccccc3)CC2)nc2c(C)cccc12 | 3% | -6 | 13µM* | -9% | -7%
O=C(Oc1cccccc1=O)c1ccccc1 | -23% | -3 | 15µM* | -5% | ?
Cc1ccc(N2CC3=C(C2=O)C(c2ccc(Br)cc2)NC(=O)N3C)cc1 (centres undefined) | -4% | -7 | · | · | ·
CCOC(=O)c1c(NC(=S)N2CCOCC2)sc2c1CCN(C(=O)OCC)C2 | -31% | -109* | ? | -18% | ?
CCSc1nnc(NC(=O)C2CC(=O)N(Cc3ccccc3)C2)s1 (centres undefined) | 2% | 110 | ? | -12% | -29%
CC1(C)Cc2c(cnn2-c2ccc(F)cc2)C(NC(=O)CCn2cncn2)C1 (centres undefined) | -19% | 50 | ? | · | -2%
CCC(C)CNC(=O)c1cccc(OC2CCN(CC(C)(C)C)CC2)c1 (centres undefined) | · | 5 | · | · | ·
c1cncc(-c2nc(NCc3ccco3)c3ccccc3n2)c1 | 25µM* | 35 | 35% | -2% | 12µM*
CCCCCCCCOC(=O)c1nc(Cl)c(Cl)c(N)c1Cl | -1% | 13 | ? | 0% | ?
